Results taken from PubChem BioAssay (Tox21).
Activity calls are given as the source filed them. Unless noted, calls come from the whole dose curve; as a rule, active = well fitted curve in the direction sought with a large enough effect in the repeat runs; inconclusive = weak or mixed curves; inactive = no such curve, though single readings can be large; an effect the other way counts as inactive or inconclusive.

How the values were obtained:
[1] = qHTS assay to identify small molecule antagonists of the glucocorticoid receptor (GR) signaling pathway - cell viability counter screen (AID 720693); note: nearly all actives have a fitted effect of over 55% in size
[2] = qHTS assay for identifying genotoxic compounds that show differential cytotoxicity against isogenic chicken DT40 cell lines with known DNA damage response pathways - Rev3 mutant cell line (AID 743014); note: nearly all actives have a fitted effect of over 55% in size; note: potency is the fitted concentration of half-maximal effect
[3] = qHTS assay for identifying genotoxic compounds that show differential cytotoxicity against isogenic chicken DT40 cell lines with known DNA damage response pathways - Rad54/Ku70 mutant cell line (AID 743015); note: nearly all actives have a fitted effect of over 60% in size; note: potency is the fitted concentration of half-maximal effect
[4] = qHTS assay to identify small molecule antagonists of the androgen receptor (AR) signaling pathway - cell viability counter screen (AID 743033; note: nearly all actives have a fitted effect of over 45% in size)
[5] = qHTS assay to identify small molecule antagonists of the androgen receptor (AR) signaling pathway using the MDA cell line - cell viability counter screen (AID 743041; note: nearly all actives have a fitted effect of over 45% in size)
Procedure, shortened: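 In this qHTS counter assay, fluorescence intensity after CellTiter-Fluor addition indicated viability of MDA-kb2 AR-luc cells given compounds and R1881 for 16 h at 37C.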

[6] = qHTS assay to identify small molecule antagonists of the thyroid receptor (TR) signaling pathway - cell viability counter screen (AID 743064); note: nearly all actives have a fitted effect of over 50% in size; note: potency is the fitted concentration of half-maximal effect
Procedure, shortened: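 In rat pituitary GH3.TRE-Luc reporter cells co-exposed to compound and 1 nM T3 for 23.5 h, cytotoxicity was assessed with CellTiter-Fluor in the same wells, read by fluorescence.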

[7] = qHTS assay to identify small molecule antagonists of the thyroid receptor (TR) signaling pathway (AID 743065); note: nearly all actives have a fitted effect of over 55% in size; note: potency is the fitted concentration of half-maximal effect
Procedure, shortened: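 GH3.TRE-Luc rat pituitary cells carrying two TR response elements driving luciferase were plated for 4 h, given compound plus 1 nM T3 (final), and incubated 23.5 h at 37 C. ONE-Glo luminescence measured reporter inhibition; CellTiter-Fluor fluorescence tracked cytotoxicity.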

[8] = system: thyroid hormone receptor (rat, GH3 cells); test: qHTS assay to identify small molecule agonists of the thyroid receptor (TR) signaling pathway (AID 743066; calls by dose curve)
[9] = qHTS assay to identify small molecule antagonists of the estrogen receptor alpha (ER-alpha) signaling pathway - cell viability counter screen (AID 743074; calls by dose curve;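 note: HEK293 cells carrying ER-alpha-UAS-bla reporter stimulated with 17beta-estradiol; nearly all actives have a fitted effect of over 45% in size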; note: potency is the fitted concentration of half-maximal effect)
[10] = qHTS assay to identify small molecule antagonists of the estrogen receptor alpha (ER-alpha) signaling pathway using the BG1 cell line - cell viability counter screen (AID 743081);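 note: compound given together with 17beta-estradiol as the ER stimulus; nearly all actives have a fitted effect of over 45% in size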; note: potency is the fitted concentration of half-maximal effect
Aromatase (Homo sapiens) = Aromatase (Homo sapiens) (UniProt P11511); test: qHTS assay to identify aromatase inhibitors (AID 743083); note: series mostly up to about 70 µM; nearly all actives have a fitted effect of over 55% in size
[11] = qHTS assay to identify aromatase inhibitors - cell viability counter screen (AID 743084); note: potency is the fitted concentration of half-maximal effect
[12] = qHTS assay for identifying genotoxic compounds that show differential cytotoxicity against isogenic chicken DT40 cell lines with known DNA damage response pathways - wild type cell line (AID 743012); note: nearly all actives have a fitted effect of over 60% in size; note: potency is the fitted concentration of half-maximal effect
Procedure, shortened: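 Viability by ATP luminescence (CellTiter-Glo, 30 min RT) after 40 h compound treatment at 37 C/5% CO2, using 300 parental DNA repair-proficient DT40 cells per well.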

[13] = molecular target: Estrogen receptor (Homo sapiens) (UniProt P03372); test: qHTS assay to identify small molecule antagonists of the estrogen receptor alpha (ER-alpha) signaling pathway (AID 743069; active = well fitted curve in the direction sought with a large enough effect in the signal ratio in the repeat runs, not every such curve was filed as active; inconclusive = weak or mixed curves, or effect the other way; inactive = no such curve, though single readings can be large or run the other way; the % refers to the signal ratio; note: potency is the fitted concentration of half-maximal effect)
Procedure, shortened: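 A 17beta-estradiol challenge was applied right after compound transfer to ER-alpha-UAS-bla HEK293 cells previously kept in charcoal-stripped serum. Plates stood 18 hr at 37C and 5% CO2; fluorescence was read following 2 hr FRET substrate loading at room temperature.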

[14] = molecular target: Estrogen receptor (Homo sapiens) (UniProt P03372); test: qHTS assay to identify small molecule agonists of the estrogen receptor alpha (ER-alpha) signaling pathway (AID 743075; calls by dose curve;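 note: HEK293 GripTite cells with ER-alpha and UAS-driven beta-lactamase reporter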)
[15] = molecular target: Estrogen receptor (Homo sapiens) (UniProt P03372); test: qHTS assay to identify small molecule agonists of the estrogen receptor alpha (ER-alpha) signaling pathway using the BG1 cell line (AID 743079); note: nearly all actives have a fitted effect of over 20% in size; note: potency is the fitted concentration of half-maximal effect
[16] = qHTS assay to identify small molecule antagonists of the estrogen receptor alpha (ER-alpha) signaling pathway using the BG1 cell line (AID 743080; calls by dose curve;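 note: BG1 cells stimulated with 17beta-estradiol alongside compound; series mostly up to about 70 µM; nearly all actives have a fitted effect of over 25% in size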)
Procedure, shortened: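 Quantitative HTS on the Tox21 10K library: BG1 cells with endogenous ER-alpha and ERE-luciferase reporter, 17beta-estradiol stimulation, 21.5 h compound exposure, luminescence endpoint with parallel fluorescence cytotoxicity counter-read.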

[17] = molecular target: Androgen receptor (Homo sapiens) (UniProt P10275); test: qHTS assay to identify small molecule antagonists of the androgen receptor (AR) signaling pathway (AID 743035; active = well fitted inhibition curve with a large enough effect in the signal ratio in the repeat runs, not every such curve was filed as active; inconclusive = weak or mixed curves, or effect the other way; inactive = no such curve, though single readings can be large or run the other way; the % refers to the signal ratio; note: potency is the fitted concentration of half-maximal effect)
Procedure, shortened: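 Antagonist mode: AR-bla HEK293 cells co-treated with test compounds and agonist R1881 for 16 h at 37C, 5% CO2. Beta-lactamase activity read as FRET fluorescence after 2 h room-temperature substrate loading.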

[18] = molecular target: Androgen receptor (Homo sapiens) (UniProt P10275); test: qHTS assay to identify small molecule agonists of the androgen receptor (AR) signaling pathway (AID 743036; active = well fitted activation curve with a large enough effect in the signal ratio in the repeat runs, with a control signal flat, not every such curve was filed as active; inconclusive = weak or mixed curves, or effect the other way; inactive = no such curve, though single readings can be large or run the other way; the % refers to the signal ratio)
Procedure, shortened: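 Cell-based FRET reporter assay: HEK293 line with a UAS-beta-lactamase construct, compounds added in DMSO, 16 h exposure at 37C, then 2 h substrate step at room temperature and fluorescence intensity read.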

[19] = molecular target: Androgen receptor (Homo sapiens) (UniProt P10275); test: qHTS assay to identify small molecule antagonists of the androgen receptor (AR) signaling pathway using the MDA cell line (AID 743042; note: nearly all actives have a fitted effect of over 55% in size)
Procedure, shortened: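 MDA-kb2 cells (human breast carcinoma, stably carrying an MMTV-luciferase reporter responsive to AR and GR) were plated at 3,000 cells/well and preincubated 5 hr at 37C, then given compound plus R1881 agonist for 16 h. ONE-Glo luminescence was read.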

Measured: Potency

Androgen receptor (Homo sapiens), sequence (P10275 whole entry, looked up): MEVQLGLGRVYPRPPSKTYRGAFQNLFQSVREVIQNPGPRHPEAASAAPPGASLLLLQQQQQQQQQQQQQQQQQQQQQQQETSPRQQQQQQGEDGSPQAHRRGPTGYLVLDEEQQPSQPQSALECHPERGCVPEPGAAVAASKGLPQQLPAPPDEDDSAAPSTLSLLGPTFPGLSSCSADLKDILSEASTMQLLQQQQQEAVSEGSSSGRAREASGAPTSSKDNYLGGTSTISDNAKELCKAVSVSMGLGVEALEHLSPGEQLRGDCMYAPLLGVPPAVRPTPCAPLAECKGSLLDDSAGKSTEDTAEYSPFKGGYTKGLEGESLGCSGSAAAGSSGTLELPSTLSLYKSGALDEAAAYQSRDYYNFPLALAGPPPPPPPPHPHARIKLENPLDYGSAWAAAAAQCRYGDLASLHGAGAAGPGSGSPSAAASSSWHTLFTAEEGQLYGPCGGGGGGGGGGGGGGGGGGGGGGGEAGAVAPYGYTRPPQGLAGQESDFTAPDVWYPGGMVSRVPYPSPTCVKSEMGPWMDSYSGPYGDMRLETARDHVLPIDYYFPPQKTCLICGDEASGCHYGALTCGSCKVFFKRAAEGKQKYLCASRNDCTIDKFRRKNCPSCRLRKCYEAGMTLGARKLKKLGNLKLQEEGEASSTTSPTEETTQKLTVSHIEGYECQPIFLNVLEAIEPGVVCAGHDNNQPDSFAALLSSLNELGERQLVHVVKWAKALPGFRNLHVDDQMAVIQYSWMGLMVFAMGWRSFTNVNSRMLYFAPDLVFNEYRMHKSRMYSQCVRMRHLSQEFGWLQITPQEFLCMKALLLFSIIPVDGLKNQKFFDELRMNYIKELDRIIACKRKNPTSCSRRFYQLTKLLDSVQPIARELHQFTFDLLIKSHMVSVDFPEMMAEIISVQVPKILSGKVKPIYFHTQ
Aromatase (Homo sapiens), sequence (P11511 whole entry, looked up): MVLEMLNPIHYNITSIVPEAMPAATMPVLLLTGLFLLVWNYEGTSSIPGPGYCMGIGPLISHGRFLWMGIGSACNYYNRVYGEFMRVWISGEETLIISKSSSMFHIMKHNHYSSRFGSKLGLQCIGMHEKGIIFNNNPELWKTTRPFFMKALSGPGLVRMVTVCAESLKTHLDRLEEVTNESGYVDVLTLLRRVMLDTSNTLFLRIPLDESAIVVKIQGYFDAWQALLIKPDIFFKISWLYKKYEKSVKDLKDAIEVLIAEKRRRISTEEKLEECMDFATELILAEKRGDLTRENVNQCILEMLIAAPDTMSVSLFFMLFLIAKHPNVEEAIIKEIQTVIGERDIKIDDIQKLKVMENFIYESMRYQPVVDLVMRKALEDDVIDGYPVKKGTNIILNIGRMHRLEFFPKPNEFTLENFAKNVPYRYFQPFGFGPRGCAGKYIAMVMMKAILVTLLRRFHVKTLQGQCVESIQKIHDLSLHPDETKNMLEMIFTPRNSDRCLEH
Estrogen receptor (Homo sapiens), sequence (P03372 whole entry, looked up): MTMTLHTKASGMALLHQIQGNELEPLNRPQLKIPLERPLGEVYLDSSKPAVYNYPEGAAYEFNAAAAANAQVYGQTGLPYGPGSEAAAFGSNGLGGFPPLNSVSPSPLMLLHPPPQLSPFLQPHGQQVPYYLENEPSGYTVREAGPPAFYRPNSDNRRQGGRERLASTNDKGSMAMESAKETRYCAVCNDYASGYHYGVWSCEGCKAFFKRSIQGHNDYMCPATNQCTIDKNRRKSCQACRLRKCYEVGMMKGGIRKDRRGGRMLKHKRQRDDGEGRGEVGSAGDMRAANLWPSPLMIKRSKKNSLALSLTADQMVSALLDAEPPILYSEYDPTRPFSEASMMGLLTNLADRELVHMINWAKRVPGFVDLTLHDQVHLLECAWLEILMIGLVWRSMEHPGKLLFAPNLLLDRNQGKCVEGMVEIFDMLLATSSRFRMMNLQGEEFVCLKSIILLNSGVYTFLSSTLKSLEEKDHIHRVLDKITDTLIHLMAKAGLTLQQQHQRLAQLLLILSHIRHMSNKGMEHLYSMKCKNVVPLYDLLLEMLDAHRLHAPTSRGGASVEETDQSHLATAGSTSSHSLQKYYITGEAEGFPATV

NC(=O)Cc1cccc(C(=O)c2ccccc2)c1N
inactive: [1] | [2] | [3] | [4] | [5] | [6] | [7] | [8] | [9] | [10] | Aromatase (Homo sapiens) | [11]

CCCNC(C)(C)COC(=O)c1ccccc1
inactive: [1] | [12] | [3] | [4] | [5] | [7] | [8] | [13] | [9] | [14] | [15] | [16] | [10] | Aromatase (Homo sapiens) | [11]

CO[C@@]1(NC(=O)CSCC#N)C(=O)N2C(C(=O)O)=C(CSc3nnnn3C)CS[C@@H]21
inactive: [1] | [12] | [3] | [4] | [5] | [7] | [8] | [13] | [9] | [14] | [15] | [16] | [10] | Aromatase (Homo sapiens) | [11]

Cc1cc(NS(=O)(=O)c2ccc(N)cc2)nc(C)n1
inactive: [1] | [12] | [4] | [5] | [6] | [7] | [8] | [13] | [9] | [14] | [15] | [16] | [10] | Aromatase (Homo sapiens)

CC(=O)N[C@@H](CC(C)C)C(=O)O
inactive: [1] | [12] | [3] | [4] | [5] | [7] | [8] | [13] | [9] | [14] | [16] | [10] | Aromatase (Homo sapiens) | [11]

CCCN(CCC)C(=O)C(CCC(=O)O)NC(=O)c1ccccc1 (stereo not drawn)
inactive: [1] | [12] | [3] | [4] | [5] | [6] | [7] | [8] | [9] | [10] | Aromatase (Homo sapiens) | [11]

O=C1Nc2ccc([N+](=O)[O-])cc2C1=O
inactive: [1] | [12] | [3] | [4] | [6] | [7] | [8] | [9]

CCc1nnc(NS(=O)(=O)c2ccc(N)cc2)s1
inactive: [1] | [12] | [3] | [4] | [5] | [6] | [7] | [8] | [10] | Aromatase (Homo sapiens) | [11]

CCN(CC)CCNC(=O)COc1ccc(Cl)cc1
inactive: [1] | [2] | [3] | [4] | [5] | [7] | [8] | [13] | [9] | [14] | [15] | [16] | [10] | Aromatase (Homo sapiens) | [11]

Cc1ccccc1C(=O)Nc1ccc(C(=O)N2CCCC(O)c3cc(Cl)ccc32)c(C)c1 (stereo not drawn)
active: [12] 26.6 µM | [7] 23.7 µM
inactive: [1] | [4] | [5] | [6] | [8] | [9] | [11]

Cc1c(N)cccc1N
inactive: [1] | [12] | [4] | [5] | [6] | [7] | [8] | [9] | [10] | [11]
active: [3] 14 µM

CC(C)=CCC[C@](C)(O)[C@@H]1CC=C(C)CC1
inactive: [1] | [2] | [3] | [4] | [5] | [6] | [7] | [8] | [10] | Aromatase (Homo sapiens) | [11]

NCCC(O)(P(=O)(O)O)P(=O)(O)O
inactive: [1] | [12] | [3] | [4] | [5] | [9] | [10] | Aromatase (Homo sapiens) | [11]

CC(C)NC[C@@H](O)COc1cccc2ccccc12
inactive: [1] | [5] | [8] | [9] | [10] | Aromatase (Homo sapiens) | [11]
active: [12] 26.6 µM

CN1CCN(C2=Nc3ccccc3Oc3ccc(Cl)cc32)CC1
active: [12] 12.7 µM
inactive: [1] | [4] | [5] | [8] | [13] | [9] | [14] | [15] | [16] | [10] | Aromatase (Homo sapiens) | [11]

C=O
inactive: [1] | [12] | [3] | [4] | [5] | [6] | [7] | [8] | [9] | [10] | Aromatase (Homo sapiens) | [11]

Cc1nc(-c2ccccn2)ncc1C(=O)Nn1cc(C)c2cc(F)ccc21
inactive: [1] | [18] | [5] | [6] | [7] | [8] | [13] | [9] | [14] | [10] | Aromatase (Homo sapiens) | [11]
active: [12] 61.1 µM | [3] 30.6 µM | [17] 49 µM

NC1=NCC2c3ccccc3Cc3ccccc3N12 (stereo not drawn)
active: [12] 21.1 µM
inactive: [1] | [5] | [6] | [8] | [9] | [10] | Aromatase (Homo sapiens) | [11]

c1ccc(CN(CC2=NCCN2)c2ccccc2)cc1
inactive: [1] | [4] | [5] | [8] | [9] | [14] | [15] | [16] | [10] | Aromatase (Homo sapiens) | [11]
active: [12] 29.8 µM | [6] 26.6 µM | [7] 23.7 µM

O=C(CC(=O)C(F)(F)F)c1ccccc1
inactive: [1] | [12] | [4] | [5] | [8] | [9] | [14] | Aromatase (Homo sapiens) | [11]
active: [13] 28 µM [inconclusive] | [15] 19.6 µM

CCOc1ccc2nc(N)sc2c1
active: [15] 4.29 µM
inactive: [1] | [12] | [4] | [5] | [6] | [7] | [8] | [13] | [9] | [14] | [10] | Aromatase (Homo sapiens) | [11]

CN(C)C(=O)NC1(c2ccccc2)CCN(CCC[C@]2(c3ccc(Cl)c(Cl)c3)CCCN(C(=O)c3ccccc3)C2)CC1
active: [12] 10.3 µM | [3] 9.2 µM | [6] 5.17 µM | [7] 11.6 µM | [11] 6.51 µM
inactive: [1] | [5] | [13] | [9] | [14] | [15] | [16] | Aromatase (Homo sapiens)

CC(C)CC(=O)OCc1ccccc1
inactive: [1] | [12] | [4] | [5] | [6] | [7] | [8] | [13] | [9] | [14] | [15] | [16] | [10] | Aromatase (Homo sapiens) | [11]

O=C1CCN(c2ccccc2)N1
inactive: [1] | [4] | [17] | [18] | [5] | [19] | [6] | [8] | [9] | [14] | [15] | [16] | [10] | Aromatase (Homo sapiens) | [11]

CCN(CC)CCOc1ccc(Cc2ccccc2)cc1
inactive: [4] | Aromatase (Homo sapiens) | [11]
active: [12] 0.473 µM | [2] 0.188 µM | [3] 0.376 µM | [6] 11.9 µM | [7] 10.6 µM | [9] 26.8 µM | [10] 29.8 µM

CC(C)(C)c1ccc(OC(=O)c2ccccc2O)cc1
inactive: [1] | [3] | [4] | [5] | [8] | [13] | [9] | [14] | [10] | Aromatase (Homo sapiens) | [11]
active: [15] 27.3 µM

Cc1c[nH]c(=S)[nH]c1=O
inactive: [1] | [2] | [3] | [6] | [7] | [8] | [13] | [9] | [14] | [15] | [16] | [10]

CN(C)CCOc1ccccc1Cc1ccccc1
active: [10] 2.37 µM
inactive: [1] | [2] | [4] | [5] | [8] | [9] | Aromatase (Homo sapiens) | [11]
